Measured values published in PubChem BioAssay AID1159580 (chemical genetic matrix, 2015).
In all, about 5,500 compounds went through this assay and about 2,000 (36%) were called active. Inconclusive results (about 18%) are left out. Rule as the data show it: active = normalized growth mostly below about 0.91 (no sharp cut-off); inconclusive = no clear call, values can overlap the other calls; inactive = mostly above about 0.92. This is one part of the list.

Test: chemical genetic growth profiling, strain panel (AID 1159580);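 also: tested at 20 µM; growth read once vehicle control cultures reached saturation at 30 °C; 1 = growth at the plate median or of vehicle wells; lower values mean less growth of the strain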
Settings: growth OD

Measured: normalized growth

CC(=O)Oc1c(C)cccc1C(=O)O
inactive: S. cerevisiae deletion strains, locus YJR043C, strain POL32, stronger effect = lower value 1 | S. cerevisiae deletion strains, locus YJR075W, strain HOC1, stronger effect = lower value 1.01 | S. cerevisiae deletion strains, locus YKL009W, strain mrt4, stronger effect = lower value 0.975 | S. cerevisiae deletion strains, locus YKL068W, stronger effect = lower value 0.995 | S. cerevisiae deletion strains, locus YKL085W, strain MDH1 (second series), stronger effect = lower value 1 | S. cerevisiae deletion strains, locus YKL085W, strain MDH1, stronger effect = lower value 1 | S. cerevisiae deletion strains, locus YKL160W, strain elf1, stronger effect = lower value 0.994 | S. cerevisiae deletion strains, locus YKL190W, strain CNB1, stronger effect = lower value 1.01 | S. cerevisiae deletion strains, locus YKR001C, strain vps1, stronger effect = lower value 1.02 | S. cerevisiae deletion strains, locus YKR026C, strain gcn3, stronger effect = lower value 0.986 | S. cerevisiae deletion strains, locus YKR091W, strain srl3, stronger effect = lower value 1.02 | S. cerevisiae deletion strains, locus YLL001W, strain dnm1, stronger effect = lower value 0.986 | S. cerevisiae deletion strains, locus YLL026W, stronger effect = lower value 1.01 | S. cerevisiae deletion strains, locus YLL041C, strain sdh2, stronger effect = lower value 0.991 | S. cerevisiae deletion strains, locus YLR027C, strain aat2, stronger effect = lower value 0.989 | S. cerevisiae deletion strains, locus YLR039C, strain RIC1, stronger effect = lower value 1 | S. cerevisiae deletion strains, locus YLR058C, strain SHM2, stronger effect = lower value 1.01 | S. cerevisiae deletion strains, locus YLR102C, strain apc9, stronger effect = lower value 1.01 | S. cerevisiae deletion strains, locus YLR221C, strain rsa3, stronger effect = lower value 1.02 | S. cerevisiae deletion strains, locus YLR258W, strain gsy2, stronger effect = lower value 0.999 | S. cerevisiae deletion strains, locus YLR262C, strain YPT6 (second series), stronger effect = lower value 1.03 | S. cerevisiae deletion strains, locus YLR262C, strain YPT6, stronger effect = lower value 1.05 | S. cerevisiae deletion strains, locus YLR268W, strain sec22, stronger effect = lower value 1.01 | S. cerevisiae deletion strains, locus YLR320W, strain mms22, stronger effect = lower value 1.03 | S. cerevisiae deletion strains, locus YLR330W, strain CHS5, stronger effect = lower value 1 | S. cerevisiae deletion strains, locus YLR342W, strain FKS1 (second series), stronger effect = lower value 1.02 | S. cerevisiae deletion strains, locus YLR342W, strain FKS1, stronger effect = lower value 1 | S. cerevisiae deletion strains, locus YLR357W, strain rsc2, stronger effect = lower value 1.04 | S. cerevisiae deletion strains, locus YLR370C, strain arc18, stronger effect = lower value 0.992 | S. cerevisiae deletion strains, locus YLR371W, strain rom2, stronger effect = lower value 1.01 | S. cerevisiae deletion strains, locus YLR384C, strain iki3, stronger effect = lower value 1.01 | S. cerevisiae deletion strains, locus YLR418C, strain cdc73, stronger effect = lower value 1.03 | S. cerevisiae deletion strains, locus YML016C, strain PPZ1, stronger effect = lower value 1.02 | S. cerevisiae deletion strains, locus YML032C, strain rad52, stronger effect = lower value 1.02 | S. cerevisiae deletion strains, locus YML120C, strain ndi1, stronger effect = lower value 1.02 | S. cerevisiae deletion strains, locus YML124C, strain tub3, stronger effect = lower value 1.01 | S. cerevisiae deletion strains, locus YMR058W, strain fet3, stronger effect = lower value 1.02 | S. cerevisiae deletion strains, locus YMR078C, strain ctf18, stronger effect = lower value 1.02 | S. cerevisiae deletion strains, locus YMR125W, strain sto1, stronger effect = lower value 1 | S. cerevisiae deletion strains, locus YMR129W, stronger effect = lower value 1.02 | S. cerevisiae deletion strains, locus YMR205C, strain PFK2, stronger effect = lower value 0.986 | S. cerevisiae deletion strains, locus YMR223W, strain ubp8, stronger effect = lower value 1.01 | S. cerevisiae deletion strains, locus YMR231W, strain pep5, stronger effect = lower value 1.01 | S. cerevisiae deletion strains, locus YMR263W, strain SAP30, stronger effect = lower value 1.01 | S. cerevisiae deletion strains, locus YMR307W, strain GAS1, stronger effect = lower value 1.05 | S. cerevisiae deletion strains, locus YNL067W, strain RPL9B, stronger effect = lower value 1.01 | S. cerevisiae deletion strains, locus YNL071W, strain lat1, stronger effect = lower value 1.02 | S. cerevisiae deletion strains, locus YNL128W, strain TEP1, stronger effect = lower value 1.01 | S. cerevisiae deletion strains, locus YNL153C, strain GIM3, stronger effect = lower value 1.01 | S. cerevisiae deletion strains, locus YNL209W, strain ssb2, stronger effect = lower value 1.01 | S. cerevisiae deletion strains, locus YNL233W, strain BNI4, stronger effect = lower value 1.01 | S. cerevisiae deletion strains, locus YNL248C, strain rpa49, stronger effect = lower value 1.01 | S. cerevisiae deletion strains, locus YNL250W, strain rad50, stronger effect = lower value 1.02 | S. cerevisiae deletion strains, locus YNL271C, strain bni1, stronger effect = lower value 1.01 | S. cerevisiae deletion strains, locus YNL298W, strain CLA4, stronger effect = lower value 0.987 | S. cerevisiae deletion strains, locus YNL307C, strain MCK1, stronger effect = lower value 1.02 | S. cerevisiae deletion strains, locus YNL322C, strain KRE1 (second series), stronger effect = lower value 1.01 | S. cerevisiae deletion strains, locus YNL322C, strain KRE1, stronger effect = lower value 1.01 | S. cerevisiae deletion strains, locus YNR049C, strain mso1, stronger effect = lower value 0.978 | S. cerevisiae deletion strains, locus YNR052C, strain pop2, stronger effect = lower value 1.01 | S. cerevisiae deletion strains, locus YOL006C, strain TOP1, stronger effect = lower value 1.02 | S. cerevisiae deletion strains, locus YOL012C, strain htz1 1.54 | S. cerevisiae deletion strains, locus YOL147C, strain pex11, stronger effect = lower value 1.01 | S. cerevisiae deletion strains, locus YOR001W, strain rrp6, stronger effect = lower value 1.01 | S. cerevisiae deletion strains, locus YOR061W, strain CKA2, stronger effect = lower value 1 | S. cerevisiae deletion strains, locus YOR069W, strain VPS5, stronger effect = lower value 1.01 | S. cerevisiae deletion strains, locus YOR070C, strain gyp1, stronger effect = lower value 0.99 | S. cerevisiae deletion strains, locus YOR080W, strain dia2, stronger effect = lower value 0.999 | S. cerevisiae deletion strains, locus YOR083W, strain WHI5, stronger effect = lower value 1.01 | S. cerevisiae deletion strains, locus YOR106W, strain vam3, stronger effect = lower value 1.01 | S. cerevisiae deletion strains, locus YOR136W, strain idh2, stronger effect = lower value 1.02 | S. cerevisiae deletion strains, locus YOR144C, strain elg1, stronger effect = lower value 1.02 | S. cerevisiae deletion strains, locus YOR184W, strain ser1, stronger effect = lower value 1.01 | S. cerevisiae deletion strains, locus YOR265W, strain rbl2, stronger effect = lower value 0.993 | S. cerevisiae deletion strains, locus YOR270C, strain vph1, stronger effect = lower value 1.06 | S. cerevisiae deletion strains, locus YOR290C, strain snf2, stronger effect = lower value 0.99 | S. cerevisiae deletion strains, locus YOR316C, strain cot1, stronger effect = lower value 1.02 | S. cerevisiae deletion strains, locus YPL051W, strain arl3, stronger effect = lower value 1 | S. cerevisiae deletion strains, locus YPL055C, strain LGE1, stronger effect = lower value 1.03 | S. cerevisiae deletion strains, locus YPL078C, strain atp4, stronger effect = lower value 1.02 | S. cerevisiae deletion strains, locus YPL106C, strain sse1, stronger effect = lower value 1.06 | S. cerevisiae deletion strains, locus YPL240C, strain hsp82, stronger effect = lower value 0.973 | S. cerevisiae deletion strains, locus YPL241C, strain CIN2, stronger effect = lower value 0.986 | S. cerevisiae deletion strains, locus YPR119W, strain clb2, stronger effect = lower value 1 | S. cerevisiae deletion strains, locus YPR141C, strain kar3, stronger effect = lower value 1 | S. cerevisiae deletion strains, locus YPR163C, strain tif3, stronger effect = lower value 1.01 | S. cerevisiae deletion strains, locus YPR167C, strain met16, stronger effect = lower value 1.01 | S. cerevisiae deletion strains, strain wtn01, stronger effect = lower value 1 | S. cerevisiae strains, strain wild type, stronger effect = lower value 0.993
